From PubChem BioAssay (NCI)
About 83,000 compounds went through this panel and 20% of them were active in at least one assay; those are over-represented in the sample as a whole.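 Values shown are percent growth following 48 h exposure of cells in 96-well plates to a single concentration of compound; below 10 was considered active.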 Activity calls are given as the source filed them.

Assays:
Assay in all cases: NCI-60 one-dose screen, 48 h (100 = growth as untreated, 0 = no growth, -100 = all killed)
Conditions in all cases: 10 µM unless noted
NCI-H23 lung = tested on: NCI-H23 lung
NCI-H226 lung = tested on: NCI-H226 lung
NCI-H322M lung = tested on: NCI-H322M lung
HOP-62 NSCLC = tested on: HOP-62 NSCLC
NCI-H460 lung = tested on: NCI-H460 lung
HOP-92 NSCLC = tested on: HOP-92 NSCLC
NCI-H522 lung = tested on: NCI-H522 lung
A549/ATCC NSCLC = tested on: A549/ATCC NSCLC
786-0 renal = tested on: 786-0 renal
COLO 205 colon = tested on: COLO 205 colon
DU-145 prostate = tested on: DU-145 prostate
K-562 leukemia = tested on: K-562 leukemia
MALME-3M melanoma = tested on: MALME-3M melanoma
MDA-MB-231 breast = tested on: MDA-MB-231 breast
RXF 393 renal = tested on: RXF 393 renal
SF-268 CNS = tested on: SF-268 CNS
SF-295 CNS = tested on: SF-295 CNS
SF-539 CNS = tested on: SF-539 CNS
UACC-257 melanoma = tested on: UACC-257 melanoma
M14 melanoma = tested on: M14 melanoma

Measured: growth

COc1sc(/C=N/NC(=O)c2[nH]c3ccc(Br)cc3c2-c2ccccc2)cc1Br
active: NCI-H23 lung -14.1% | NCI-H460 lung -7.71% | NCI-H522 lung -35.8% | A549/ATCC NSCLC 6.26% | 786-0 renal -1.7% | COLO 205 colon 0.155% | DU-145 prostate -8.01% | K-562 leukemia 7.79% | MDA-MB-231 breast -13.3% | RXF 393 renal -0.818% | SF-268 CNS 3.22% | SF-295 CNS -15% | SF-539 CNS -64.1%
inactive: NCI-H226 lung 14.7% | NCI-H322M lung 31.4% | HOP-62 NSCLC 12.2% | HOP-92 NSCLC 63.7% | MALME-3M melanoma 48% | UACC-257 melanoma 52.7% | M14 melanoma 10.7%

COc1ccc(C2=Nc3c(N)nc(N)nc3NC(c3ccc(Oc4nc(Nc5ccc(F)cc5)nc(N(C)C)n4)c(OC)c3)C2)cc1 (stereo unspecified)
inactive: NCI-H23 lung 88.4% | NCI-H226 lung 77.4% | NCI-H322M lung 104% | HOP-62 NSCLC 82.5% | NCI-H460 lung 71% | HOP-92 NSCLC 16.6% | NCI-H522 lung 88% | 786-0 renal 52.6% | COLO 205 colon 91.6% | DU-145 prostate 68.8% | K-562 leukemia 29.5% | MALME-3M melanoma 83.1% | MDA-MB-231 breast 43.3% | RXF 393 renal 12.1% | SF-268 CNS 61.6% | SF-295 CNS 85.7% | SF-539 CNS 71.9% | UACC-257 melanoma 70.5% | M14 melanoma 93.4%

Cc1ccc(C(=O)Nc2cc(-c3ccccc3)cc(C(F)(F)F)c2)cc1C#Cc1cnc2cccnn12
inactive: NCI-H23 lung 63.3% | NCI-H226 lung 51.2% | NCI-H322M lung 102% | HOP-62 NSCLC 108% | NCI-H460 lung 51.1% | HOP-92 NSCLC 95.4% | NCI-H522 lung 56.3% | A549/ATCC NSCLC 68.9% | 786-0 renal 60% | COLO 205 colon 73.1% | DU-145 prostate 84.8% | MALME-3M melanoma 39% | MDA-MB-231 breast 57.3% | RXF 393 renal 73.7% | SF-268 CNS 91.9% | SF-295 CNS 68% | SF-539 CNS 63.8% | UACC-257 melanoma 65.8% | M14 melanoma 36.8%
active: K-562 leukemia 5.94%

COc1cc2cc(C(=O)N3C[C@@H](CCl)c4c3cc(OC(=O)N(C)CCSSCCN3CCOCC3)c3ccccc43)[nH]c2c(OC)c1OC
active: NCI-H23 lung -66.9% | NCI-H226 lung -17.2% | NCI-H322M lung 1.49% | HOP-62 NSCLC -49.4% | NCI-H460 lung 0.904% | HOP-92 NSCLC -16.1% | NCI-H522 lung -42.8% | A549/ATCC NSCLC -9.46% | 786-0 renal -65% | COLO 205 colon -80.4% | DU-145 prostate -10.3% | K-562 leukemia 2.13% | MALME-3M melanoma -83.7% | MDA-MB-231 breast -20.2% | RXF 393 renal -86.6% | SF-268 CNS 0.895% | SF-295 CNS -11.3% | SF-539 CNS -72% | UACC-257 melanoma -8.65% | M14 melanoma -81.4%

COc1cc(NC(=O)CSc2nnc(-c3ccc(-c4nc5ccc(Cl)cc5[nH]4)cc3)o2)cc(OC)c1OC
inactive: NCI-H23 lung 52.2% | NCI-H226 lung 57.3% | NCI-H322M lung 95.2% | HOP-62 NSCLC 65.9% | NCI-H460 lung 29% | HOP-92 NSCLC 91.5% | NCI-H522 lung 35% | 786-0 renal 56.7% | COLO 205 colon 74.2% | DU-145 prostate 96% | K-562 leukemia 29.5% | MALME-3M melanoma 18.1% | MDA-MB-231 breast 60.2% | RXF 393 renal 25.8% | SF-268 CNS 52.9% | SF-295 CNS 65% | SF-539 CNS 24.1% | UACC-257 melanoma 67.2% | M14 melanoma 33.5%

CC(=O)c1c2c(c3ccc4c5ccccc5ccc4n13)C(=O)c1ccccc1C2=O
inactive: NCI-H23 lung 68.4% | NCI-H226 lung 54.8% | NCI-H322M lung 92.9% | HOP-62 NSCLC 70.7% | NCI-H460 lung 28% | HOP-92 NSCLC 94.9% | NCI-H522 lung 91.9% | A549/ATCC NSCLC 84.1% | 786-0 renal 78.5% | COLO 205 colon 99.8% | DU-145 prostate 102% | K-562 leukemia 103% | MDA-MB-231 breast 77.3% | RXF 393 renal 59.6% | SF-268 CNS 98% | SF-295 CNS 92.5% | SF-539 CNS 77.6% | UACC-257 melanoma 97.5% | M14 melanoma 65.7%
active: MALME-3M melanoma -49.5%

Cc1ccc2nc(COc3ccc(C(=O)NNC(=O)Nc4ccc(Cl)c(C(F)(F)F)c4)cc3)[nH]c2c1
active: HOP-62 NSCLC 6.46% | HOP-92 NSCLC -22.6% | MALME-3M melanoma -48.5% | MDA-MB-231 breast 3.89% | SF-539 CNS -10.6% | UACC-257 melanoma -17.4%
inactive: NCI-H23 lung 25.9% | NCI-H226 lung 54.2% | NCI-H322M lung 22.3% | NCI-H460 lung 32.8% | NCI-H522 lung 41% | A549/ATCC NSCLC 17.1% | 786-0 renal 50.1% | COLO 205 colon 84.1% | DU-145 prostate 59.3% | K-562 leukemia 20.8% | RXF 393 renal 50.2% | SF-268 CNS 40.1% | SF-295 CNS 63% | M14 melanoma 27.7%

O=CNc1cccc(-n2cnc3cc(-c4ccc(O)cc4)ccc32)c1
active: NCI-H226 lung -0.208% | NCI-H522 lung -6.53% | SF-539 CNS -6.56%
inactive: NCI-H23 lung 34.6% | NCI-H322M lung 68.1% | HOP-62 NSCLC 42.6% | NCI-H460 lung 16.7% | HOP-92 NSCLC 71.7% | 786-0 renal 39.1% | COLO 205 colon 39% | DU-145 prostate 43.7% | K-562 leukemia 12.2% | MALME-3M melanoma 42.8% | MDA-MB-231 breast 55.3% | RXF 393 renal 11% | SF-268 CNS 40.7% | SF-295 CNS 25.5% | UACC-257 melanoma 84.7%
